Results on six sequences are retold here after PMC11574364.

Among the targets are hnRNP K(3) (Homo sapiens, UniProt P61978); TAF15 (Homo sapiens, UniProt Q92804); RED1(2)/ADARB1 (Homo sapiens, UniProt P78563).
Holding throughout (test): protein domain microarray probed with biotinylated miRNA; Domain array: 20 mM Tris-HCl pH 7.4, 200 mM KCl, 0.2 mM EDTA, 0.05% NP40, 2 ug/ul heparin, overnight 4 C. ORF array: PBS pH 7.0 with RNase inhibitor, 100 ng RNA; high values mean tight binding
What all share (conditions): ssRNA

Another experiment concerns the target T1, RBM35A (Homo sapiens, UniProt Q6NXG1).
T1 sequence: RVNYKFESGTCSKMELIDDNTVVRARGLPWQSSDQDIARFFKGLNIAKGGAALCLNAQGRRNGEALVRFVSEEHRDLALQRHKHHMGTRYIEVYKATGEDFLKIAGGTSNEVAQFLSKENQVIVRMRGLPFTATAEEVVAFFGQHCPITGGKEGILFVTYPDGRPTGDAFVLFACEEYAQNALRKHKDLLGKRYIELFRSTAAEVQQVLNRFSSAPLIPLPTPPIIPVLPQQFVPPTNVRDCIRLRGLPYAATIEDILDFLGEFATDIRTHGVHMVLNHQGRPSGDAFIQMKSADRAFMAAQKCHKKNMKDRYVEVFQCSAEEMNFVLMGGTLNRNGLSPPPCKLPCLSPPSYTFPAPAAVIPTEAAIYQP

In a further experiment the target is T2, RKHD2(1-2) (Homo sapiens, UniProt Q5U5Q3).
T2 sequence: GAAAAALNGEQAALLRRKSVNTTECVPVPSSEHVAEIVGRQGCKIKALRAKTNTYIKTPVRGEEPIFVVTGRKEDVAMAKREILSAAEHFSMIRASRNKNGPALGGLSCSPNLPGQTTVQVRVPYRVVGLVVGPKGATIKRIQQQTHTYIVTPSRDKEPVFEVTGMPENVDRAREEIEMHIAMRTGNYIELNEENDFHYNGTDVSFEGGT

The target in a further experiment is T3, RBM35B (Homo sapiens, UniProt Q9H6T0).
T3 sequence: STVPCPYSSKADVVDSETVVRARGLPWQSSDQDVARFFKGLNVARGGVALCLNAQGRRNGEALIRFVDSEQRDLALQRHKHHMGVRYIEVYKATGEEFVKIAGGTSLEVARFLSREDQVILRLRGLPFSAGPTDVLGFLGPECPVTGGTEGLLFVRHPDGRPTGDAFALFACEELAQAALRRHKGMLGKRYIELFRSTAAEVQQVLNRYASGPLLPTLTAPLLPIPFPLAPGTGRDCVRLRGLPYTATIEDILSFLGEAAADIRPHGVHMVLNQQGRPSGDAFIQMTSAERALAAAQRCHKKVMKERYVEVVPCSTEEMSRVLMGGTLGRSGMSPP

Another experiment concerns the target T4, RBM6 (Homo sapiens, UniProt P78332).
T4 sequence: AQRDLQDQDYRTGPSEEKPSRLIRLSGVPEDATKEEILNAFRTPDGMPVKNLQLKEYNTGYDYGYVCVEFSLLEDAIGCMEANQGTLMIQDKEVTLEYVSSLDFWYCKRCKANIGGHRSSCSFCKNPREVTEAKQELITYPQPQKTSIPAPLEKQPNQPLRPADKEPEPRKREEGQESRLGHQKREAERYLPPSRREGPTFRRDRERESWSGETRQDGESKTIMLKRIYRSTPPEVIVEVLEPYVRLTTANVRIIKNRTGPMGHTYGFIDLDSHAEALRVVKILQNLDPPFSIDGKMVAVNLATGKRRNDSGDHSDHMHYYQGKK

A further experiment addresses T5, RBM23 (Homo sapiens, UniProt Q86U06).
T5 sequence: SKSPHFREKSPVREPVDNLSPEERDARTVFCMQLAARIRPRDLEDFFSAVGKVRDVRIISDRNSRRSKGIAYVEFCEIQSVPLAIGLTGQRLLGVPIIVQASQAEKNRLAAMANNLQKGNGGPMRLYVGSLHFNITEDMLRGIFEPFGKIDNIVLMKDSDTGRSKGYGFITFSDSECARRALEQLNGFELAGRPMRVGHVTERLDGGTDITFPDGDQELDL

A further experiment addresses T6, KHDRBS2 (Homo sapiens, UniProt Q5VWX1).
T6 sequence: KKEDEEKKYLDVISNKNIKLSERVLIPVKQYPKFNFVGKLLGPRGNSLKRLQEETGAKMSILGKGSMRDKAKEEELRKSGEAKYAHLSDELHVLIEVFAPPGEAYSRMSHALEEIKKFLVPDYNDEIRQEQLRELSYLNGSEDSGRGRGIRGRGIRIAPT

In another experiment the target is T7, RBM12B(1-3) (Homo sapiens, UniProt Q8IXT5).
T7 sequence: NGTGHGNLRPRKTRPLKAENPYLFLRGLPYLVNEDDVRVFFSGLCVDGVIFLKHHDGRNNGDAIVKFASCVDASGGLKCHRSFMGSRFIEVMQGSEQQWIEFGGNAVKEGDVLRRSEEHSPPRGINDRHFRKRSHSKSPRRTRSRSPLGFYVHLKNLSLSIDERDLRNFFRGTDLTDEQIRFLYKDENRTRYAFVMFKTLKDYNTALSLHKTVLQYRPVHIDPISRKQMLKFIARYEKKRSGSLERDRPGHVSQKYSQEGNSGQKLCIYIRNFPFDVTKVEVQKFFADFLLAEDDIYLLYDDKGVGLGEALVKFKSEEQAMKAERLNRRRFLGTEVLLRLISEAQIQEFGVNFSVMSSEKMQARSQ

Chain of hnRNP K(3) (P61978 369-463): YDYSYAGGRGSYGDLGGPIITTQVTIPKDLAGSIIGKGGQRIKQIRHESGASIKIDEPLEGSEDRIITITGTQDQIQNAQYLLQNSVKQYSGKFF
Chain of TAF15 (Q92804 215-340): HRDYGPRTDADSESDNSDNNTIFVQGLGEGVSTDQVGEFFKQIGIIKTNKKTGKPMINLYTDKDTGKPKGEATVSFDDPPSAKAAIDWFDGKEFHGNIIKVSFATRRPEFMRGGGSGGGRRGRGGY

Regarding CAGUGCAAUGAUGAAAGGGCAU, the binding signal with hnRNP K(3) stood at 294 ± 10.8 fluorescence intensity; with RBM35A it was 1310 ± 17.7 fluorescence intensity; with RKHD2(1-2) it was 486 ± 53.7 fluorescence intensity; in the experiment with RBM35B it was 135 ± 1.71 fluorescence intensity; with TAF15 it was 104 ± 15.9 fluorescence intensity; with RBM6, 107 ± 6.4 fluorescence intensity. For the same sequence, the binding signal stood at 199 ± 29.6 fluorescence intensity in the experiment with RBM23, 1440 ± 198 fluorescence intensity with KHDRBS2, 194 ± 28.6 fluorescence intensity with RBM12B(1-3) and 68.1 ± 3.97 fluorescence intensity with RED1(2)/ADARB1.
On to AGAGGUAGUAGGUUGCAUAGUU, for which the binding signal with hnRNP K(3) was found to be 181 ± 4.45 fluorescence intensity; with RBM35A, 2590 ± 119 fluorescence intensity; with RKHD2(1-2), 874 ± 10.7 fluorescence intensity; with RBM35B it was 170 ± 4.31 fluorescence intensity; with TAF15, 299 ± 23.1 fluorescence intensity; with RBM6, 491 ± 28 fluorescence intensity. Also, the binding signal came to 644 ± 79.1 fluorescence intensity in the experiment with RBM23, 1300 ± 14.4 fluorescence intensity with KHDRBS2, 274 ± 48.6 fluorescence intensity with RBM12B(1-3) and 73.3 ± 1.94 fluorescence intensity with RED1(2)/ADARB1.
Regarding UGAGGUAGUAGGUUGUGUGGUU, the binding signal worked out at 291 ± 3.08 fluorescence intensity in the experiment with hnRNP K(3); 1439 ± 11.1 fluorescence intensity with RBM35A; 680.7 ± 1.67 fluorescence intensity with RKHD2(1-2); 287 ± 29.8 fluorescence intensity with RBM35B; 662 ± 122 fluorescence intensity in the experiment with TAF15; 453 ± 28.5 fluorescence intensity with RBM6. In addition, the binding signal turned out to be 678.5 ± 0.919 fluorescence intensity with RBM23, 1190 ± 18.7 fluorescence intensity with KHDRBS2, 329 ± 27.9 fluorescence intensity with RBM12B(1-3) and 143.2 ± 0.375 fluorescence intensity with RED1(2)/ADARB1.
On to UGAGGUAGUAGGUUGUAUGGUU, for which the binding signal in the experiment with hnRNP K(3) was 199 ± 15.1 fluorescence intensity; with RBM35A it was 1320 ± 26.9 fluorescence intensity; with RKHD2(1-2) it was 733 ± 12 fluorescence intensity; in the experiment with RBM35B, 193.1 ± 0.566 fluorescence intensity; with TAF15, 588 ± 28.9 fluorescence intensity; in the experiment with RBM6 it was 550 ± 31 fluorescence intensity. Further, the binding signal is 843 ± 102 fluorescence intensity with RBM23, 842 ± 171 fluorescence intensity with KHDRBS2, 324 ± 46.5 fluorescence intensity with RBM12B(1-3) and 87.6 ± 3.8 fluorescence intensity in the experiment with RED1(2)/ADARB1.
Regarding UAGCUUAUCAGACUGAUGUUGA, the binding signal with hnRNP K(3) was found to be 79.6 ± 1.76 fluorescence intensity; with RBM35A it was 26.4 ± 2.09 fluorescence intensity; in the experiment with RKHD2(1-2), 234 ± 5.59 fluorescence intensity; in the experiment with RBM23 it was 26.5 ± 5.48 fluorescence intensity; with KHDRBS2, 463 ± 19.2 fluorescence intensity.
Turning to UGAGGUAGUAGGUUGUAUAGUU, the binding signal stood at 52.1 ± 3.1 fluorescence intensity with hnRNP K(3); 521 ± 7.45 fluorescence intensity in the experiment with RBM35A; 509.4 ± 2.09 fluorescence intensity in the experiment with RKHD2(1-2); 31.4 ± 1.56 fluorescence intensity in the experiment with RBM35B; 54.7 ± 13.8 fluorescence intensity with TAF15; 20.3 ± 1.75 fluorescence intensity in the experiment with RBM6. Further, the binding signal was 162.15 ± 0.134 fluorescence intensity with RBM23, 388 ± 52.1 fluorescence intensity with KHDRBS2, 44.5 ± 1.46 fluorescence intensity in the experiment with RBM12B(1-3) and 25 ± 0.453 fluorescence intensity with RED1(2)/ADARB1.
